Consider 15 molecules from PubChem BioAssay (NCI).

This is part of a sample that, as a whole, favours compounds with a hit. Of some 83,000 tested, about 20% had one in any assay.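 The endpoint reported here, percent growth, reads 100 for growth as untreated, 0 for no net growth and -100 for all cells dead.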 Unmarked numbers belong to inactive results. Activity calls are given as the source filed them. The calls were made as follows: active = growth percent below 10; inactive = the rest.

Some test systems named below: NCI-H23 lung; NCI-H226 lung; NCI-H322M lung; HOP-62 NSCLC; NCI-H460 lung; HOP-92 NSCLC; NCI-H522 lung; A549/ATCC NSCLC; 786-0 renal.
Common to all, as to experiment: NCI-60 one-dose screen, 48 h (100 = growth as untreated, 0 = no growth, -100 = all killed)
What all share (details): 10 µM unless noted

With `COC(=O)c1cc([N+](=O)[O-])cc([N+](=O)[O-])c1Cl`, the growth in the test with NCI-H23 lung is 98.3%; in the test on NCI-H226 lung, 102%; in the test with NCI-H322M lung it was 106%; with HOP-62 NSCLC, 102%; with NCI-H460 lung it was 102%; in the test on HOP-92 NSCLC it was 99.7%. In addition, the growth in the test on NCI-H522 lung was -74% (active); with A549/ATCC NSCLC it was 101%; with 786-0 renal, 102%.

As for `CCCCCCCCCCCC[n+]1ccccc1` (tested in a mixture with another compound), the growth was -2.11% (active) in the test with NCI-H23 lung; 11.3% in the test with NCI-H226 lung; 31.9% with NCI-H322M lung; -24.3% (active) with HOP-62 NSCLC; 0.69% (active) in the test on NCI-H460 lung; -50.8% (active) in the test with HOP-92 NSCLC. The growth with NCI-H522 lung is -53% (active); in the test with A549/ATCC NSCLC, -32.3% (active); with 786-0 renal it was -50% (active).

`CCOC(=O)c1cc(CC)sc1NC(=O)CC(C)=O`: the growth in the test with NCI-H23 lung was 43.2%; in the test with NCI-H226 lung, 70.1%; in the test on NCI-H322M lung it was 95.3%; in the test on HOP-62 NSCLC, 73%; with NCI-H460 lung it was 50.9%; in the test with HOP-92 NSCLC, 59%. Further, the growth is 34.4% with NCI-H522 lung, 78% with A549/ATCC NSCLC and 54.5% in the test with 786-0 renal.

Take `Cc1cc(Br)c2nsnc2c1[N+](=O)[O-]`: the growth with NCI-H23 lung was -6.95% (active); in the test on NCI-H226 lung, 44.4%; in the test with NCI-H322M lung, 88.2%; with HOP-62 NSCLC it was 55.6%; in the test on NCI-H460 lung, 2% (active); in the test on HOP-92 NSCLC, 62.5%. Also, the growth was -40% (active) with NCI-H522 lung, 54.4% with A549/ATCC NSCLC and 17.8% with 786-0 renal.

As to `Cc1nnc(N/N=C/c2ccc([N+](=O)[O-])o2)[nH]c1=O`, the growth in the test on NCI-H23 lung is 22.6%; with NCI-H226 lung it was 16.2%; in the test on NCI-H322M lung it was 16.6%; in the test on HOP-62 NSCLC, 11.3%; in the test on NCI-H460 lung it was 11.3%; with HOP-92 NSCLC it was -35.8% (active). Further, the values for the growth in the test with NCI-H522 lung, with A549/ATCC NSCLC and in the test with 786-0 renal were 17.1%, 28.5% and 14.9%, respectively.

Regarding `O=[N+]([O-])C=C(c1ccccc1)c1ccccc1`, the growth was 81.9% in the test with NCI-H23 lung; 88.6% in the test with NCI-H226 lung; 88% with NCI-H322M lung; 73.7% in the test on HOP-62 NSCLC; 88.4% in the test on NCI-H460 lung; 63.9% with HOP-92 NSCLC. In addition, the growth with NCI-H522 lung is 72.7%; in the test with A549/ATCC NSCLC it was 79.5%; with 786-0 renal, 89.2%.

`COc1cc([C@@H]2c3cc4c(cc3[C@H](OC3OC5COC(c6ccccc6)OC5C(O)C3O)[C@H]3COC(=O)[C@H]23)OCO4)cc(OC)c1OC` (stereo not given in full): the growth in the test on NCI-H23 lung is 22.4%; in the test on NCI-H226 lung, 75.9%; in the test on NCI-H322M lung, 44.2%; with HOP-62 NSCLC, 29.6%; in the test on NCI-H460 lung, 20.8%; with HOP-92 NSCLC, 37.7%. Besides, the figures for the growth with NCI-H522 lung, in the test with A549/ATCC NSCLC and in the test with 786-0 renal were 17.5%, 64.8% and 64%, respectively.

With `Nc1ccc(Oc2ccccc2)c(Cl)c1`, the growth is 108% with NCI-H23 lung; 94.2% in the test on NCI-H226 lung; 86.3% in the test on NCI-H322M lung; 86.6% in the test on HOP-62 NSCLC; 106% with NCI-H460 lung; 82.6% with HOP-92 NSCLC. The growth in the test on NCI-H522 lung was 108%; with A549/ATCC NSCLC, 94.6%; in the test on 786-0 renal it was 84.9%.

Turning to `CC(=O)c1c(O)c(C)c(O)c2c1OC1=CC(=O)C(C(C)=O)C(=O)C12C` (stereo not given), the growth was 79.1% with NCI-H23 lung; 88.6% in the test with NCI-H226 lung; 60.3% in the test with NCI-H322M lung; 74.3% in the test with HOP-62 NSCLC; 89.1% in the test with NCI-H460 lung; -0.143% (active) in the test on HOP-92 NSCLC. Also, the growth in the test on NCI-H522 lung is 71.7%; in the test on A549/ATCC NSCLC it was 96%; in the test with 786-0 renal, 69.9%.

On to `Oc1cc(Cl)ccc1Cc1ccc(Cl)cc1O`, for which the growth was 20.6% in the test on NCI-H23 lung; 96.6% in the test with NCI-H226 lung; 97% in the test with NCI-H322M lung; 60.5% with HOP-62 NSCLC; 46% in the test on NCI-H460 lung; -14.4% (active) in the test on HOP-92 NSCLC. The results for the growth in the test with NCI-H522 lung, with A549/ATCC NSCLC and with 786-0 renal were 33.8%, 73.7% and 92.8%, respectively.

As to `CC1(C)CCCC2=C1C(=O)N(SC(Cl)(Cl)Cl)C2=O`, the growth was 101% in the test on NCI-H23 lung; 93.6% with NCI-H226 lung; 101% in the test on NCI-H322M lung; 98.2% with HOP-62 NSCLC; 109% in the test on NCI-H460 lung; 89.5% in the test with HOP-92 NSCLC. Also, the growth in the test on NCI-H522 lung is -73.2% (active); with A549/ATCC NSCLC, 92.6%; in the test with 786-0 renal it was 95%.

As to `CN(C)CCN(C)CC(C)(C)C(=O)/C=C/c1ccc(Cl)c(Cl)c1`, the growth was -83.2% [100 µM] (active) in the test with NCI-H23 lung; -64.1% [100 µM] (active) in the test on NCI-H226 lung; -98.4% [100 µM] (active) with NCI-H322M lung; -92.9% [100 µM] (active) in the test with HOP-62 NSCLC; -72.8% [100 µM] (active) in the test on NCI-H460 lung; -89.4% [100 µM] (active) in the test on HOP-92 NSCLC. For the same molecule, the growth with NCI-H522 lung was -89.5% [100 µM] (active); in the test with A549/ATCC NSCLC, -82% [100 µM] (active); in the test on 786-0 renal it was -93.6% [100 µM] (active).

With `OC(c1cc(-c2ccc(Cl)cc2)nc2c(Cl)cccc12)C1CCCCN1` (stereo not given), the growth was -9.58% (active) in the test on NCI-H23 lung; -44.1% (active) with NCI-H226 lung; -54.8% (active) in the test on NCI-H322M lung; -92.2% (active) with HOP-62 NSCLC; -87.4% (active) in the test with NCI-H460 lung; -29.4% (active) with HOP-92 NSCLC. The growth in the test with NCI-H522 lung is -89.1% (active); in the test with A549/ATCC NSCLC, -82.9% (active); in the test on 786-0 renal, -75% (active).

Turning to `Cc1cc(N/N=C/c2ccccn2)nc2ccccc12`, the growth with NCI-H23 lung is 14%; in the test on NCI-H226 lung, -1.94% (active); in the test on NCI-H322M lung it was 7.17% (active); in the test on HOP-62 NSCLC it was 0.2% (active); with NCI-H460 lung, 3.05% (active); in the test with HOP-92 NSCLC it was -2.87% (active). In addition, the growth is -25.6% (active) in the test on NCI-H522 lung, 1.82% (active) with A549/ATCC NSCLC and 8.98% (active) in the test on 786-0 renal.

`O=C1c2ccccc2Cc2cccc(Cl)c21`: the growth in the test on NCI-H23 lung was 95.5%; in the test with NCI-H226 lung, 94.6%; in the test on NCI-H322M lung, 85.4%; with HOP-62 NSCLC it was 98.8%; in the test on NCI-H460 lung it was 117%; with HOP-92 NSCLC, 110%. Further, the growth with NCI-H522 lung was 85.8%; with A549/ATCC NSCLC it was 91.7%; in the test on 786-0 renal it was 89.1%.
